Inconclusive results are not listed. Where a call stands in place of a potency, no number is given. Unmarked numbers belong to inactive results. Activity calls are given as the source filed them. Calls follow the shape of the dose curve; as a rule, active = well fitted cell-killing curve with a large enough effect; inconclusive = small, poorly fitted or top-dose-only effect, or effect the other way; inactive = flat fitted curve, though single readings scatter.
Potency is read from the fitted curve at half-maximal effect.

The test system of the assay is OV90. Briefly: Primary qHTS to identify gynecologic anti-cancer compounds using libraries of approved drugs and bioactive compounds (AID 1345084). Also: nearly all actives have a fitted effect of over 55% in size. The following applies: Gynecologic cancer cell panel viability, ATPlite luminescence, 48 h; series mostly up to 57.5 µM. The method, boiled down: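 Five-point cytotoxicity, 48 h drug exposure at 37 C, 5% CO2, on cells seeded 16 h beforehand. ATP content read by ATPlite luminescence.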
Background: Quantitative high-throughput screening tests each substance at several concentrations.
As for `CC(C)n1cnc2c(Nc3cccc(Cl)c3)nc(NCCO)nc21`, the Potency result was “inactive”. For `COc1ccc(-c2c(C)c(C(=O)NN3CCCCC3)nn2-c2ccc(Cl)cc2Cl)cc1`, the Potency result is “inactive”.

`O=C(CC1NCCC[C@H]1O)Cn1cnc2cc(Br)c(Cl)cc2c1=O` (some centres not stated): the Potency entry was “inactive”. For `Cc1c(C(=O)NCCCO)cnn1-c1nc(-c2cccc(C(F)(F)F)c2)cs1`, the Potency result was “inactive”. In the case of `C[C@@H](O[C@H]1OCCN(Cc2n[nH]nc2CN(C)C)[C@H]1c1ccc(F)cc1)c1cc(C(F)(F)F)cc(C(F)(F)F)c1`, the Potency entry is “inactive”. On the same count and under the same terms, for `CC[C@H](C)[C@H]1O[C@]2(CC[C@@H]1C)C[C@@H]1C[C@@H](C/C=C(\C)[C@@H](O[C@H]3C[C@H](OC)[C@@H](O[C@H]4C[C@H](OC)[C@@H](O)[C@H](C)O4)[C@H](C)O3)[C@@H](C)/C=C/C=C3\CO[C@@H]4[C@H](O)C(C)=C[C@@H](C(=O)O1)[C@]34O)O2` the value was “inactive”. The same measure, in the same setting: for `CCC(=O)Nc1cccc(Oc2nc(Nc3ccc(N4CCN(C)CC4)cc3OC)ncc2Cl)c1` the value was “inactive”; for `O=C(Nc1cccc(C(F)(F)F)c1)c1ccccc1NCc1ccncc1`, “inactive”; for `COc1cc2nc(-c3cc(F)ccc3O)nc(N[C@@H]3CNC[C@H]3C(C)(C)O)c2cc1OC`, “inactive”. On the same count and under the same terms, with `Cc1cc(CN)cc(C)c1NC(=O)c1ccc(-c2cc(Cl)ccc2Cl)o1` the entry was “inactive”. For `C=C1C(=O)O[C@@H]2/C=C(/C)CC3C=C(C[C@H](OC(=O)/C(C)=C\C)[C@@H]12)C(=O)O3` (some centres not stated), the Potency entry is “inactive”. The same measure, in the same setting: for `CC1(C)SC2C(NC(=O)[C@H](NC(=O)N3CCNC3=O)c3ccccc3)C(=O)N2C1C(=O)O` (some centres not stated) the value was “inactive”; for `CC1(C)SC2C(NC(=O)[C@H](C(=O)O)c3ccsc3)C(=O)N2C1C(=O)O` (some centres not stated), “inactive”; for `COc1ccc(-c2nc(-c3cc(C(F)(F)F)cc(C(F)(F)F)c3)n(Cc3ccc(C(N)=O)cc3)c2-c2ccc(OC)cc2)cc1`, “inactive”. Consider `Fc1ccccc1CNCc1ccc(-c2ccnc3[nH]ccc23)cc1`, for which the Potency result is “inactive”.

As for `CCCCc1nc(C)c(CC(=S)N(C)C)c(=O)n1Cc1ccc(-c2ccccc2-c2nn[nH]n2)cc1`, the Potency result is “inactive”. Same read-out and setting: for `CO[C@@H]1[C@@H](O[C@H]2O[C@@H](C)[C@H](O[C@@H]3C[C@](C)(O)[C@H](O)[C@@H](C)O3)[C@@H](N(C)C)[C@@H]2O)[C@@H](CC=O)C[C@@H](C)[C@@H](O[C@H]2CC[C@H](N(C)C)[C@H](C)O2)/C=C/C=C/C[C@@H](C)OC(=O)C[C@H]1O` the value was “inactive”.

With `CN([C@H]1c2cc(OCCCC(F)(F)F)ccc2OC(C)(C)[C@@H]1O)S(C)(=O)=O`, the Potency result is “inactive”.

Consider `CCOC(=O)CCC(=O)O[C@H]1[C@H](O[C@@H]2[C@@H](C)[C@H](O[C@H]3C[C@@](C)(OC)[C@@H](O)[C@H](C)O3)[C@@H](C)C(=O)O[C@H](CC)[C@@](C)(O)[C@H](O)[C@@H](C)C(=O)[C@H](C)CC2(C)O)O[C@H](C)C[C@@H]1N(C)C` (some centres not stated), for which the Potency result is “inactive”. On the same count and under the same terms, for `COc1cc(-c2cc(-c3cccc(O)c3)cnc2N)cc(OC)c1OC` the value was “inactive”.

On to `C=C1C(=O)O[C@@H]2C[C@@H](C)[C@]34C[C@]5(C(=O)O[C@H]6CC(C)=C([C@H](C)CCCO)[C@H](OC(=O)C(C)CC)[C@H]65)[C@@H](C(C)=C3C[C@@H]12)[C@H]4OC(C)=O` (some centres not stated), for which the Potency entry is “inactive”.

Consider `CC(=O)Nc1ccc(C(=O)Nc2ccccc2N)cc1`, for which the Potency was 3.98 µM (active).

In the case of `C[C@H](NC(=O)C(C)(C)Oc1ccc(C(F)(F)F)cn1)[C@@H](Cc1ccc(Cl)cc1)c1cccc(C#N)c1`, the Potency result was “inactive”. Same read-out and setting: for `CN(C)CC(=O)Nc1ccc2[nH]c(=O)c3ccccc3c2c1` the value was “inactive”. Take `CC(CCC1(O)OC2CC3C4CC=C5CC(O[C@@H]6O[C@H](CO)[C@@H](O[C@@H]7O[C@H](CO)[C@@H](O)[C@H](O)[C@H]7O)[C@H](O)[C@H]6O[C@@H]6O[C@@H](C)[C@H](O)[C@@H](O)[C@H]6O)CCC5(C)C4CCC3(C)C2C1C)CO[C@@H]1O[C@H](CO)[C@@H](O)[C@H](O)[C@H]1O` (some centres not stated): the activity change, negative = cytotoxicity was -1.03% [at 11.6 µM].

In the case of `CC(C)c1ccc(NC(=O)C(c2ccccc2)N(C)C(=O)Cc2c[nH]c3ccccc23)cc1` (configuration not stated), the Potency entry is “inactive”. Same read-out and setting: with `CCCCC(=O)N(Cc1ccc(-c2ccccc2-c2nn[nH]n2)cc1)C(C(=O)O)C(C)C` (configuration not stated) the entry was “inactive”; with `CCCCc1nc(Cl)c(CO)n1Cc1ccc(-c2ccccc2-c2nnn[nH]2)cc1`, “inactive”; with `COc1ccc2c(c1)CN(C(=O)CCN1CCC(Cc3ccccc3)CC1)CCS2`, 6.31 µM (active).

For the compound `C=C1C(=O)O[C@@H]2[C@H]1[C@H](O)C[C@]1(C)[C@@H](O)CC=C(C)[C@@H]21`, the Potency entry was “inactive”. Take `CCNC(=O)[C@@H]1CCCN1C(=O)[C@H](CCCN=C(N)N)NC(=O)[C@H](CC(C)C)NC(=O)[C@@H](CC(C)C)NC(=O)[C@H](Cc1ccc(O)cc1)NC(=O)[C@H](CO)NC(=O)[C@H](Cc1c[nH]c2ccccc12)NC(=O)[C@H](Cc1cnc[nH]1)NC(=O)[C@@H]1CCC(=O)N1`: the Potency entry is “inactive”. On to `COc1ccc(C2(CNC(=O)[C@](C)(Cc3c[nH]c4ccccc34)NC(=O)Nc3ccc([N+](=O)[O-])cc3)CCCCC2)nc1`, for which the Potency result is “inactive”.

Values taken from PubChem BioAssay (NCATS).
